This note sets out measurements from PubChem BioAssay (NCATS).

Records with an inconclusive call do not appear. Where a call stands in place of a potency, no number is given. The source made the active and inactive calls. The call rests on the fitted dose curve; tested in HEK293 reporter line.

The nature of the first experiment: qHTS for Inhibitors of the Functional Ribonucleoprotein Complex (vRNP) of Lassa (LASV) Arenavirus: LASV Primary Screen - GLuc reporter signal (AID 1347082). Further: nearly all actives have a fitted effect of over 60% in size. The following applies: LASV minigenome vRNP, Gaussia luciferase reporter; series mostly up to 57.5 µM. In general terms: qHTS replaces the single test concentration by a dilution series.
Consider `CC12C=CC(=O)C=C1CCC1C2C(=O)CC2(C)C(=O)CCC12` (stereo not given), for which the Potency entry is “inactive”.

For `C[C@@H]1CC[C@]2(C(=O)O[C@@H]3O[C@H](CO)[C@@H](O)[C@H](O)[C@H]3O)CC[C@]3(C)C(=CCC4[C@@]5(C)C[C@@H](O)[C@H](O)[C@@](C)(C(=O)O[C@@H]6[C@H](O)C[C@@]7(C)C(CC[C@]8(C)C7CC=C7[C@H]9[C@](C(=O)O[C@@H]%10O[C@H](CO)[C@@H](O)[C@H](O)[C@H]%10O)(CC[C@@H](C)[C@@]9(C)O)CC[C@]78C)[C@@]6(CO)C(=O)O)C5CC[C@]43C)[C@@H]2[C@]1(C)O` (stereo not given in full), the Potency result was “inactive”.

Take `COc1ccc(CC(=O)c2ccc(OC3OC(CO)C(O)C(O)C3O)cc2O)cc1` (stereo not given): the Potency result is “inactive”.

With `COc1ccc(CCC(=O)O)cc1`, the Potency result is “inactive”.

For the molecule `CC(C)C(=O)OCCc1ccccc1`, the Potency result was “inactive”.

For `CCCCCCCCC(=O)OCC`, the Potency entry was “inactive”.

Take `C#CCCC[C@@H]1OC(=O)CNC(=O)C([C@@H](C)CC)NC(=O)[C@@H]2CCCN2C(=O)C([C@@H](C)CC)OC(=O)[C@H](Cc2ccccc2)N(C)C(=O)[C@H](C(C)C)NC(=O)C1(C)C` (stereo not given in full): the Potency entry was “inactive”.

As to `CC(C)=CCC1=C(O)[C@](O)(CC=C(C)C)C(=O)C(C(=O)CC(C)C)=C1O`, the Potency result was “inactive”.

As for `CC(=O)Nc1ccccc1O`, the Potency result was “inactive”.

In the case of `C=C1C[C@@]23CC[C@H]4[C@@](C)(CCC[C@@]4(C)C(=O)O)[C@@H]2CC[C@]1(O)C3`, the Potency entry is “inactive”.

For `O[C@@H]1CCN2Cc3ccccc3N=C12`, the Potency result is “inactive”.

On to `CC1C(=O)OC2CCN3CC=C(COC(=O)C(C)(O)C1(C)O)C23` (stereo not given), for which the Potency entry is “inactive”.

In the case of `C=C1C2CC[C@]3(CCC4[C@@]5(C)CCC[C@@]4(CN(CCO)C5)[C@@H]3C2)[C@@H]1O` (stereo not given in full), the Potency entry was “inactive”.

With `CC(C)OC(=O)c1ccccc1`, the Potency entry was “inactive”.

Turning to `COC(=O)C1=CO[C@@H](O[C@@H]2O[C@H](CO)[C@@H](O)[C@H](O)[C@H]2O)C2C1CC(O)O[C@H]2C` (stereo not given in full), the Potency entry was “inactive”.

In the case of `CC(O)[C@H]1CC[C@H]2[C@@H]3CC[C@H]4C[C@@H](O)CC[C@]4(C)[C@H]3C(=O)C[C@]12C` (stereo not given in full), the Potency entry was “inactive”.

With `CC1=CC(=O)O[C@@H]1[C@@]1(C)C[C@H]2OC(=O)C[C@H]3[C@@H](C)C(=O)C(O)=C1[C@@]23CO`, the Potency entry is “inactive”.

As to `O=C1N[C@@H](Cc2c[nH]c3ccccc23)C(=O)N[C@H]1Cc1c[nH]c2ccccc12`, the Potency result was “inactive”.

As for `N#CC(c1ccc(O)cc1)N1CCCCC1` (stereo not given), the Potency result was “inactive”.

Turning to `O=CC(O)C1OC(=O)C(O)C1O` (stereo not given), the Potency result was “inactive”.

Take `C/C=C(/C)C(=O)OC1Cc2c(ccc3ccc(=O)oc23)OC1(C)C` (stereo not given): the Potency entry was “inactive”.

In the case of `COc1cc2c(c(OC)c1OC)-c1c(cc3c(c1O)OCO3)C[C@@H](C)[C@@H](C)C2`, the Potency entry is “inactive”.

For the molecule `O=C(/C=C/c1ccc(O)cc1)OCc1occc(=O)c1O[C@@H]1OC(CO)[C@@H](O)[C@H](O)[C@@H]1O` (stereo not given in full), the Potency entry is “inactive”.

With `C[N+](C)(C)C[C@H](O)CC(=O)[O-]`, the Potency entry was “inactive”.

For the molecule `CCCc1ccc(OC)cc1`, the Potency result is “inactive”.

For `O=C1c2c(O)cc(O)cc2O[C@@]12c1c(cc(O)c3c1O[C@H](c1ccc(O)cc1)[C@@H](O)C3)O[C@@H]2c1ccc(O)cc1`, the Potency result is “inactive”.

Take `CC(C)c1ccc(C=O)cc1`: the Potency entry is “inactive”.

Consider `CC(=O)C1CCC2C3CCC4=CC(=O)C=CC4(C)C3CCC12C` (stereo not given), for which the Potency entry is “inactive”.

Turning to `CCCCC(C=O)NC(=O)C(CC(C)C)NC(=O)OCc1ccccc1` (stereo not given), the Potency entry is “inactive”.

For `C=CC[C@]12C[C@@H](OC)C(=O)C=C1O[C@@H](c1ccc(OC)c(OC)c1)[C@H]2C`, the Potency result was “inactive”.

`C/C=C/C=C/CO`: the Potency entry is “inactive”.

`CC1=CC=C(C(C)C)CC1`: the Potency entry was “inactive”.

As to `CC(C)(O)[C@H](O)COc1c2occc2cc2ccc(=O)oc12`, the Potency result was “inactive”.

With `C#CCCC/C(=C\C(=O)N(C)[C@H](C(=O)N(C)[C@H](C(=O)N(C)[C@H](C(=O)N(C)[C@H](C(N)=O)C(C)C)C(C)C)C(C)C)C(C)C)OC`, the Potency result was “inactive”.

Turning to `O=C(CCCO)CCCCCCCCC[C@H]1N[C@H](CO)[C@@H](O)[C@@H]1O`, the Potency entry was “inactive”.

As to `C=C(C)C(O)COc1c2occc2c(OC)c2ccc(=O)oc12` (stereo not given), the Potency result is “inactive”.

In the case of `CC1(C)OC2CC3C4CC(F)C5=CC(=O)C=CC5(C)C4C(O)CC3(C)[C@]2(C(=O)CO)O1` (stereo not given in full), the Potency entry was “inactive”.

`N#CC(=C(O)c1ccc(Cl)cc1Cl)c1nc2cc(Cl)ccc2c(=O)[nH]1`: the Potency result is “inactive”.

As to `C/C(=C/CCC(C)(O)C1CC[C@@]2(C)[C@@H]3CC=C4[C@@H](CC[C@H](O[C@H]5O[C@@H](CO)[C@H](O)[C@@H](O)[C@@H]5O)C4(C)C)[C@]3(C)C(=O)C[C@]12C)CO[C@@H]1O[C@H](CO)[C@@H](O)[C@H](O)[C@H]1O` (stereo not given in full), the Potency entry was “inactive”.

Consider `O=C(O)CC(=O)Nc1ccccc1C(=O)O`, for which the Potency result was “inactive”.

A short description of the next experiment: qHTS for Inhibitors of the Functional Ribonucleoprotein Complex (vRNP) of Lassa (LASV) Arenavirus: Viability assay - alamar blue signal for LASV Primary Screen (AID 1347083). Further: nearly all actives have a fitted effect of over 80% in size. The following applies: cell viability, alamar blue fluorescence (LASV minigenome counter-screen); series mostly up to 57.5 µM.
With `CC12C=CC(=O)C=C1CCC1C2C(=O)CC2(C)C(=O)CCC12` (stereo not given), the Potency entry was “inactive”.

Take `C[C@@H]1CC[C@]2(C(=O)O[C@@H]3O[C@H](CO)[C@@H](O)[C@H](O)[C@H]3O)CC[C@]3(C)C(=CCC4[C@@]5(C)C[C@@H](O)[C@H](O)[C@@](C)(C(=O)O[C@@H]6[C@H](O)C[C@@]7(C)C(CC[C@]8(C)C7CC=C7[C@H]9[C@](C(=O)O[C@@H]%10O[C@H](CO)[C@@H](O)[C@H](O)[C@H]%10O)(CC[C@@H](C)[C@@]9(C)O)CC[C@]78C)[C@@]6(CO)C(=O)O)C5CC[C@]43C)[C@@H]2[C@]1(C)O` (stereo not given in full): the Potency entry was “inactive”.

In the case of `COc1ccc(CC(=O)c2ccc(OC3OC(CO)C(O)C(O)C3O)cc2O)cc1` (stereo not given), the Potency entry was “inactive”.

Turning to `COc1ccc(CCC(=O)O)cc1`, the Potency result is “inactive”.

Regarding `CC(C)C(=O)OCCc1ccccc1`, the Potency entry is “inactive”.

On to `CCCCCCCCC(=O)OCC`, for which the Potency entry is “inactive”.

`C#CCCC[C@@H]1OC(=O)CNC(=O)C([C@@H](C)CC)NC(=O)[C@@H]2CCCN2C(=O)C([C@@H](C)CC)OC(=O)[C@H](Cc2ccccc2)N(C)C(=O)[C@H](C(C)C)NC(=O)C1(C)C` (stereo not given in full): the Potency result was “inactive”.

In the case of `CC(C)=CCC1=C(O)[C@](O)(CC=C(C)C)C(=O)C(C(=O)CC(C)C)=C1O`, the Potency entry is “inactive”.

As for `CC(=O)Nc1ccccc1O`, the Potency result was “inactive”.

As to `C=C1C[C@@]23CC[C@H]4[C@@](C)(CCC[C@@]4(C)C(=O)O)[C@@H]2CC[C@]1(O)C3`, the Potency result is “inactive”.

For `O[C@@H]1CCN2Cc3ccccc3N=C12`, the Potency entry is “inactive”.

Take `CC1C(=O)OC2CCN3CC=C(COC(=O)C(C)(O)C1(C)O)C23` (stereo not given): the Potency entry is “inactive”.

As to `C=C1C2CC[C@]3(CCC4[C@@]5(C)CCC[C@@]4(CN(CCO)C5)[C@@H]3C2)[C@@H]1O` (stereo not given in full), the Potency result was “inactive”.

As for `CC(C)OC(=O)c1ccccc1`, the Potency entry was “inactive”.

With `COC(=O)C1=CO[C@@H](O[C@@H]2O[C@H](CO)[C@@H](O)[C@H](O)[C@H]2O)C2C1CC(O)O[C@H]2C` (stereo not given in full), the Potency entry is “inactive”.

Consider `CC(O)[C@H]1CC[C@H]2[C@@H]3CC[C@H]4C[C@@H](O)CC[C@]4(C)[C@H]3C(=O)C[C@]12C` (stereo not given in full), for which the Potency entry was “inactive”.

For the molecule `CC1=CC(=O)O[C@@H]1[C@@]1(C)C[C@H]2OC(=O)C[C@H]3[C@@H](C)C(=O)C(O)=C1[C@@]23CO`, the Potency result is “inactive”.

In the case of `O=C1N[C@@H](Cc2c[nH]c3ccccc23)C(=O)N[C@H]1Cc1c[nH]c2ccccc12`, the Potency result is “inactive”.

Take `N#CC(c1ccc(O)cc1)N1CCCCC1` (stereo not given): the Potency entry is “inactive”.

As for `O=CC(O)C1OC(=O)C(O)C1O` (stereo not given), the Potency entry was “inactive”.

With `C/C=C(/C)C(=O)OC1Cc2c(ccc3ccc(=O)oc23)OC1(C)C` (stereo not given), the Potency entry is “inactive”.

Regarding `COc1cc2c(c(OC)c1OC)-c1c(cc3c(c1O)OCO3)C[C@@H](C)[C@@H](C)C2`, the Potency entry is “inactive”.

As for `O=C(/C=C/c1ccc(O)cc1)OCc1occc(=O)c1O[C@@H]1OC(CO)[C@@H](O)[C@H](O)[C@@H]1O` (stereo not given in full), the Potency entry was “inactive”.

For the molecule `C[N+](C)(C)C[C@H](O)CC(=O)[O-]`, the Potency result is “inactive”.

Take `CCCc1ccc(OC)cc1`: the Potency result is “inactive”.

Take `O=C1c2c(O)cc(O)cc2O[C@@]12c1c(cc(O)c3c1O[C@H](c1ccc(O)cc1)[C@@H](O)C3)O[C@@H]2c1ccc(O)cc1`: the Potency entry is “inactive”.

As to `CC(C)c1ccc(C=O)cc1`, the Potency entry was “inactive”.

Regarding `CC(=O)C1CCC2C3CCC4=CC(=O)C=CC4(C)C3CCC12C` (stereo not given), the Potency result was “inactive”.

Regarding `CCCCC(C=O)NC(=O)C(CC(C)C)NC(=O)OCc1ccccc1` (stereo not given), the Potency entry is “inactive”.

Regarding `C=CC[C@]12C[C@@H](OC)C(=O)C=C1O[C@@H](c1ccc(OC)c(OC)c1)[C@H]2C`, the Potency result is “inactive”.

Turning to `C/C=C/C=C/CO`, the Potency entry was “inactive”.

For the molecule `CC1=CC=C(C(C)C)CC1`, the Potency result is “inactive”.

As to `CC(C)(O)[C@H](O)COc1c2occc2cc2ccc(=O)oc12`, the Potency result is “inactive”.

Take `C#CCCC/C(=C\C(=O)N(C)[C@H](C(=O)N(C)[C@H](C(=O)N(C)[C@H](C(=O)N(C)[C@H](C(N)=O)C(C)C)C(C)C)C(C)C)C(C)C)OC`: the Potency result is “inactive”.

Regarding `O=C(CCCO)CCCCCCCCC[C@H]1N[C@H](CO)[C@@H](O)[C@@H]1O`, the Potency result was “inactive”.

For the molecule `C=C(C)C(O)COc1c2occc2c(OC)c2ccc(=O)oc12` (stereo not given), the Potency entry was “inactive”.

Consider `CC1(C)OC2CC3C4CC(F)C5=CC(=O)C=CC5(C)C4C(O)CC3(C)[C@]2(C(=O)CO)O1` (stereo not given in full), for which the Potency entry is “inactive”.

As to `N#CC(=C(O)c1ccc(Cl)cc1Cl)c1nc2cc(Cl)ccc2c(=O)[nH]1`, the Potency entry was “inactive”.

Turning to `C/C(=C/CCC(C)(O)C1CC[C@@]2(C)[C@@H]3CC=C4[C@@H](CC[C@H](O[C@H]5O[C@@H](CO)[C@H](O)[C@@H](O)[C@@H]5O)C4(C)C)[C@]3(C)C(=O)C[C@]12C)CO[C@@H]1O[C@H](CO)[C@@H](O)[C@H](O)[C@H]1O` (stereo not given in full), the Potency entry was “inactive”.

As for `O=C(O)CC(=O)Nc1ccccc1C(=O)O`, the Potency entry is “inactive”.
